We go through 43 compounds from article PMC4336329 (PLoS ONE, 2015).

Molecules are shown by their SMILES. In all, about 310,000 compounds went through this assay and about 14,000 (4.5%) showed an effect of 50% or more. Effects have a minus sign here. The entries come from a sample that favours strong results as a whole.
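Further: peak tail current of the secondary pulse compared with the same well before compound.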

Sequence of human ether-à-go-go-related gene (hERG) potassium channel (Q12809 whole entry, looked up): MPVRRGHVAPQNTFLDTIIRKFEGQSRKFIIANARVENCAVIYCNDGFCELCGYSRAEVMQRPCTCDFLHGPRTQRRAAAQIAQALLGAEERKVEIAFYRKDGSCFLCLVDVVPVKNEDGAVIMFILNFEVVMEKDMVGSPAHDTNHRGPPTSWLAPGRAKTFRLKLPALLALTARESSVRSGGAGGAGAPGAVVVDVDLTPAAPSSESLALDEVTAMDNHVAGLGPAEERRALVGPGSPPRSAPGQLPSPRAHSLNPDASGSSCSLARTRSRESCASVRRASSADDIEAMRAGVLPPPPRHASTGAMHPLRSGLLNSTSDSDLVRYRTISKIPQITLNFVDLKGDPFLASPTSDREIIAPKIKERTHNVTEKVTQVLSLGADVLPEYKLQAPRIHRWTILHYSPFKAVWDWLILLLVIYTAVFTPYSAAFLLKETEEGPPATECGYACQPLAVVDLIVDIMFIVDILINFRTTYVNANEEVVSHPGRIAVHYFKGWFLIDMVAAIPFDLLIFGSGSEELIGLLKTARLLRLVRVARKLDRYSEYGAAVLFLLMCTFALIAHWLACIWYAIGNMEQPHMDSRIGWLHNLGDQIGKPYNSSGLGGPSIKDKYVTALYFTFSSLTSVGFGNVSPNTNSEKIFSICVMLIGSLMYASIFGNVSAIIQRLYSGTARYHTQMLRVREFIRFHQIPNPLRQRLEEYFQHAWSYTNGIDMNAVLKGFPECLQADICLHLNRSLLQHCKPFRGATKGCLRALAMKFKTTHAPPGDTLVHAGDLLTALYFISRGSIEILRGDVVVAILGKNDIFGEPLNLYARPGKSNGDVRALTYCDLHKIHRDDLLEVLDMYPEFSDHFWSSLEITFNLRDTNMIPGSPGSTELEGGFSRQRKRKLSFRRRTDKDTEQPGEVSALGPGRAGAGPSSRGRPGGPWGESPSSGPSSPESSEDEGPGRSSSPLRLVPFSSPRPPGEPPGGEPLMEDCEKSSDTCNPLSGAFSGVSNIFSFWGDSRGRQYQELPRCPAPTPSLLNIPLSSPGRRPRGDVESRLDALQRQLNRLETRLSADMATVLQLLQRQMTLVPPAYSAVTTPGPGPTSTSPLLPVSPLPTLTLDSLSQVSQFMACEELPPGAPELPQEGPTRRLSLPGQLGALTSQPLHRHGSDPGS

The test has as its target human ether-à-go-go-related gene (hERG) potassium channel (human, UniProt Q12809). In words: primary screen, population patch clamp on CHO cells stably expressing hERG; higher = less effect of the substance.
For `CC1Cc2nc(SCC(=O)NCc3ccco3)n(-c3ccccc3)c(=O)c2S1` (stereo not shown), the “hERG current change (%, negative = inhibition) at 10uM” value is on record as -33.5%. On to `COc1ccc2c(c1)CCCN2C(N)=Nc1ccc(Cl)cc1`, for which the “hERG current change (%, negative = inhibition) at 10uM” value is given as -63.7%. Turning to `N=c1c2c(-c3ccccc3)c(-c3ccccc3)n(Cc3ccco3)c2ncn1Cc1ccco1`, the “hERG current change (%, negative = inhibition) at 10uM” value was -71.2%. Consider `COc1ccc(Nc2nc(N)nc(CN3CCc4ccccc4C3)n2)cc1`, for which the “hERG current change (%, negative = inhibition) at 10uM” value is -56.4%.

For the compound `Brc1cccc(CNc2nc3ccccc3n2CCN2CCCCC2)c1`, the “hERG current change (%, negative = inhibition) at 10uM” value was -67.8%. With `Cc1ccc(CN2C3=NC(=O)CN3c3ccccc32)cc1`, the “hERG current change (%, negative = inhibition) at 10uM” value is on record as -5.41%. For the compound `Cc1cc(=O)[nH]c2c1cnn2Cc1ccccc1`, the “hERG current change (%, negative = inhibition) at 10uM” value is 3.72%. As for `COc1ccc(CNC(=O)CN2CCN(S(=O)(=O)c3cccs3)CC2)cc1OC`, the “hERG current change (%, negative = inhibition) at 10uM” value came to 1.64%. In the case of `COc1ccc(C(c2nnnn2C(C)(C)C)N2CCN(C(=O)c3ccco3)CC2)cc1` (stereo not shown) it was -37.4%; in that of `O=C(CSc1ccc2nnc(-c3ccncc3)n2n1)Nc1ccc2c(c1)OCO2`, 7.8%. In the case of `O=C(CC1SC(=O)N(Cc2ccc(Cl)cc2)C1=O)Nc1nccs1` (stereo not shown) it was -4.51%; in that of `O=C(c1ccccc1)c1coc2ccc(O)c(Cl)c12`, -10.9%; in that of `Cc1ccc(S(=O)(=O)Nc2ccc(-c3nnc(SCC#N)n3C)cc2)cc1`, -11.3%. Consider `O=C(CSc1nnc(-c2cccnc2)n1Cc1ccco1)NCc1ccc2c(c1)OCO2`, for which the “hERG current change (%, negative = inhibition) at 10uM” value was -33.2%. For `O=C(C1CCCN(c2nnc(-n3cccc3)s2)C1)N1CCN(c2ccccc2)CC1` (stereo not shown), the “hERG current change (%, negative = inhibition) at 10uM” value is -47%. For `COc1ccc(-c2nc(NC(C)=O)sc2-c2ccccc2)cc1`, the “hERG current change (%, negative = inhibition) at 10uM” value is reported as 34.7%.

Take `COc1ccc(CNC(=O)c2cc3c(=O)n4ccccc4nc3n(CC3CCCO3)c2=N)cc1` (stereo not shown): the “hERG current change (%, negative = inhibition) at 10uM” value is on record as -72.5%. `Cc1ccc(S(=O)(=O)N(CC(=O)NCc2cccnc2)C2CCCCC2)cc1`: the “hERG current change (%, negative = inhibition) at 10uM” value is recorded as -63.3%. With `Cc1ccc(NC(=O)CSc2ccc(-c3ccco3)nn2)cc1`, the “hERG current change (%, negative = inhibition) at 10uM” value is given as -7.67%. Regarding `CSCC[C@H](NC(=O)c1cccs1)C(=O)N1CCC2(CC1)NCCc1[nH]cnc12`, the “hERG current change (%, negative = inhibition) at 10uM” value is 10.2%.

As to `CCN(c1ccccc1)S(=O)(=O)c1cc(C(=O)OC(C)C(=O)Nc2ccc3c(c2)OCCO3)ccc1C` (stereo not shown), the “hERG current change (%, negative = inhibition) at 10uM” value is 14.1%. Take `COCCCNC(=O)c1ccc2nc3ccccc3c(=O)n2c1`: the “hERG current change (%, negative = inhibition) at 10uM” value is 14.7%. Turning to `c1ccc(-n2c(-c3ccncc3)nnc2N2CCOCC2)cc1`, the “hERG current change (%, negative = inhibition) at 10uM” value is on record as 16.9%. For the compound `Cc1ccc(-c2nnc(Cc3ccc([N+](=O)[O-])cc3)o2)cc1`, the “hERG current change (%, negative = inhibition) at 10uM” value was -64.9%. As to `NC(=O)C1CCN(C(=S)NC2CC3C=CC2C3)CC1` (stereo not shown), the “hERG current change (%, negative = inhibition) at 10uM” value stood at 16.2%. In the case of `COc1ccc(C)cc1NC(=O)c1cc2c(s1)CCC2`, the “hERG current change (%, negative = inhibition) at 10uM” value is given as -5.71%. As for `Cc1ccc(N2CCN(C(=O)c3nn(C)c4c3CS(=O)(=O)c3ccccc3-4)CC2)c(C)c1`, the figure is -3%; as for `O=C(O)C(=O)O.O=C(c1ccccc1)c1ccc(OCC(O)CNCc2ccc(Cl)cc2)cc1` (stereo not shown), -66.6%; as for `CNC(=O)c1c(C)nn(-c2ccc(F)c(Cl)c2)c1-c1cc(C)on1`, 4.71%. For `CCCCC(CC)C(=O)Nc1cc(C(=O)NCCC)ccc1N1CCC2(CC1)CC(c1cccc(Br)c1)=NO2` (stereo not shown), the “hERG current change (%, negative = inhibition) at 10uM” value was -7.85%. On to `CCOC(=O)C1CCN(Cc2nc(-c3ccc(OC)c(OC)c3)no2)CC1`, for which the “hERG current change (%, negative = inhibition) at 10uM” value turned out to be 2.83%.

For the compound `CC(C)(C)c1nn(-c2ccccc2)c2[nH]c(=O)c(CNCc3ccc4c(c3)OCO4)cc12`, the “hERG current change (%, negative = inhibition) at 10uM” value is on record as -17.9%.

For the compound `CN1CCN(S(=O)(=O)c2ccc(CNC(=O)c3ccccc3)s2)CC1`, the “hERG current change (%, negative = inhibition) at 10uM” value is given as 23.1%.

`CCc1ccccc1OCC(=O)N(CC)CC(=O)NCc1ccc(F)cc1`: the “hERG current change (%, negative = inhibition) at 10uM” value was 8%. As for `COc1ccccc1Nc1c2c(nc3ccccc13)CCC2`, the figure is -45.6%. As to `O=C1c2cccc3c(Nc4ccccc4Cl)c([N+](=O)[O-])cc(c23)C(=O)N1CCO`, the “hERG current change (%, negative = inhibition) at 10uM” value was -22.8%. As for `COc1ccc(OCC(=O)Nc2ccc3c(c2)nc(CCNC(C)=O)n3C)cc1`, the “hERG current change (%, negative = inhibition) at 10uM” value is 13.1%. Turning to `CCOC(=O)CC1COCCN1C(=O)c1cc(COc2ccc(F)cc2Cl)on1` (stereo not shown), the “hERG current change (%, negative = inhibition) at 10uM” value is -23.2%. In the case of `O=C(c1ccc(S(=O)(=O)N2CCOCC2)cc1)N1CCN(c2ccc(F)cc2)CC1` it was -5.3%.

In the case of `O=C(N/C(=C\c1ccco1)C(=O)N1CCCC(CO)C1)c1ccccc1` (stereo not shown), the “hERG current change (%, negative = inhibition) at 10uM” value stood at 15.6%.

Regarding `CCOC(=O)c1ccc(NC(=O)N2CCN(c3cccc(OC)c3)CC2)cc1`, the “hERG current change (%, negative = inhibition) at 10uM” value is listed as -16.5%.

As to `Nc1nc(CN2CCC(Cc3ccccc3)CC2)nc(Nc2ccccc2)n1`, the “hERG current change (%, negative = inhibition) at 10uM” value was -82%. Consider `O=C(CN(Cc1ccco1)C(=O)Cn1nnc(-c2cccs2)n1)NCC1CCCO1` (stereo not shown), for which the “hERG current change (%, negative = inhibition) at 10uM” value is listed as 6.63%.
